According to the supplement of paper PMC10849652:
Targets with a hit are over-represented here; the source holds about 8,800 in all. About 0.5% of all pairs of compound and target were hits.

What was measured:
Assay in all cases: log2 fold change, soluble protein after heating vs DMSO (PISA); higher = thermal stabilisation; K562 lysate, 10 uM; active = over 0.2 and 3.5 SD of the protein, either way, in both replicates (recomputed)
alvocidib = compound: CN1CC[C@H](c2c(O)cc(O)c3c(=O)cc(-c4ccccc4Cl)oc23)[C@H](O)C1 [alvocidib]
Outline: (§1)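 Log-two fold change in thermal stability relative to solvent controls is reported from duplicates. For each sample, crude K562 extract from dounce-homogenised pellets in PBS pH 7.4 with 1 mM MgCl2, at 1 mg/mL protein, was treated with 10 μM compound for 30 min. Aliquots heated for 3 min across 48°C-58°C were pooled, brought to 0.5% NP-40 at 4°C and cleared at 21,000xg for 90 min. The supernatant was quantified by TMTpro 16plex LC-MS/MS with channel sums equalised.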

Tubastatin A = compound: CN1CCc2c(c3ccccc3n2Cc2ccc(C(=O)NO)cc2)C1 [Tubastatin A]
Outline: as §1

[1] = compound: CNC(=O)C1=CC=CC=C1NC2=NC(=NC=C2Cl)NC3=C(C=C(C=C3)N4CCOCC4)OC
Outline: as §1

defactinib = compound: CNC(=O)c1ccc(Nc2ncc(C(F)(F)F)c(NCc3nccnc3N(C)S(C)(=O)=O)n2)cc1 [defactinib]
Outline: as §1

encorafenib = compound: COC(=O)N[C@@H](C)CNc1nccc(-c2cn(C(C)C)nc2-c2cc(Cl)cc(NS(C)(=O)=O)c2F)n1 [encorafenib]
Outline: as §1

[2] = compound: COC(=O)[C@H](CCSC)NC(=O)C1=C(C=C(C=C1)NC[C@H](CS)N)C2=CC=CC=C2
Outline: as §1

pictilisib = compound: CS(=O)(=O)N1CCN(Cc2cc3nc(-c4cccc5[nH]ncc45)nc(N4CCOCC4)c3s2)CC1 [pictilisib]
Outline: as §1

crizotinib = compound: C[C@@H](Oc1cc(-c2cnn(C3CCNCC3)c2)cnc1N)c1c(Cl)ccc(F)c1Cl [crizotinib]
Outline: as §1

[3] = compound: C[C@H](C1=CC=C(C=C1)C(=O)NC2=C3C=CNC3=NC=C2)N
Outline: as §1

gandotinib = compound: Cc1cc(Nc2cc(CN3CCOCC3)c3nc(C)c(Cc4ccc(Cl)cc4F)n3n2)n[nH]1 [gandotinib]
Outline: as §1

tozasertib = compound: Cc1cc(Nc2cc(N3CCN(C)CC3)nc(Sc3ccc(NC(=O)C4CC4)cc3)n2)n[nH]1 [tozasertib]
Outline: as §1

doramapimod = compound: Cc1ccc(-n2nc(C(C)(C)C)cc2NC(=O)Nc2ccc(OCCN3CCOCC3)c3ccccc23)cc1 [doramapimod]
Outline: as §1

bafetinib = compound: Cc1ccc(NC(=O)c2ccc(CN3CC[C@H](N(C)C)C3)c(C(F)(F)F)c2)cc1Nc1nccc(-c2cncnc2)n1 [bafetinib]
Outline: as §1

[4] = compound: Cc1cccc(CC(=O)N2CCc3c2ccc(-c2cn(C)c4ncnc(N)c24)c3F)n1
Outline: as §1

[5] = compound: CNc1nc(-c2ccc3c(N)n[nH]c3c2)cc(N2C[C@@H](C(=O)NC3CCCCC3)CC[C@H]2C)n1
Outline: as §1

alisertib = compound: COc1cc(Nc2ncc3c(n2)-c2ccc(Cl)cc2C(c2c(F)cccc2OC)=NC3)ccc1C(=O)O [alisertib]
Outline: as §1

[6] = compound: COc1cc2nc(-c3cc(F)ccc3O)nc(N[C@@H]3CNC[C@H]3C(C)(C)O)c2cc1OC
Outline: as §1

gefitinib = compound: COc1cc2ncnc(Nc3ccc(F)c(Cl)c3)c2cc1OCCCN1CCOCC1 [gefitinib]
Outline: as §1

lapatinib = compound: CS(=O)(=O)CCNCc1ccc(-c2ccc3ncnc(Nc4ccc(OCc5cccc(F)c5)c(Cl)c4)c3c2)o1 [lapatinib]
Outline: as §1

duvelisib = compound: C[C@H](Nc1ncnc2nc[nH]c12)c1cc2cccc(Cl)c2c(=O)n1-c1ccccc1 [duvelisib]
Outline: as §1

Measured: log2 fold change

TTLL12 (UniProt V9GY16)
inactive: alvocidib 0.003 | Tubastatin A 0.177 | [1] 0.077 | defactinib -0.095 | encorafenib -0.174 | [2] 0.146 | pictilisib 0.058 | crizotinib 0.072 | [3] -0.169 | gandotinib 0.188 | tozasertib -0.087 | doramapimod -0.029 | bafetinib -0.187 | [4] 0.263

TSPAN3 (UniProt O60637)
Chain of UniProt O60637 (O60637 whole entry, looked up): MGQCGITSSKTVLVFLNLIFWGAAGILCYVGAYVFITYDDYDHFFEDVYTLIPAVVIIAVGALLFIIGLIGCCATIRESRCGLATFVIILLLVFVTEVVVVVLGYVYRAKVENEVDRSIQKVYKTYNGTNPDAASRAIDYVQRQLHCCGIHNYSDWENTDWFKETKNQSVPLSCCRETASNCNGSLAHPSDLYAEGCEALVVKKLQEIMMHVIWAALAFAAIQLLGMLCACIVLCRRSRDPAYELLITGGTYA
active: [3] 0.513
inactive: alvocidib 0.193 | Tubastatin A -0.081 | [1] 0.027 | defactinib 0.096 | [5] 0.091 | encorafenib -0.015 | [2] 0.026 | alisertib -0.231 | [6] 0.042 | gefitinib 0.049 | lapatinib -0.013 | duvelisib -0.058 | gandotinib -0.163 | tozasertib -0.01 | [4] -0.342

TM2D3 (UniProt Q9BRN9)
active: [3] -0.836
inactive: alvocidib -0.291 | Tubastatin A -0.125 | [1] 0.008 | encorafenib -0.116 | [2] -0.116 | pictilisib 0.069 | gandotinib 0.329 | tozasertib -0.075 | bafetinib 0.048 | [4] 0.348

UBIAD1 (UniProt Q9Y5Z9)
inactive: alvocidib -0.016 | Tubastatin A 0.025 | [1] 0.008 | defactinib 0.031 | [5] 0.157 | encorafenib 0.067 | [2] -0.102 | alisertib 0.112 | [6] -0.061 | gefitinib -0.048 | lapatinib 0.031 | crizotinib -0.048 | [3] 0.036 | duvelisib -0.054 | gandotinib 0 | tozasertib -0.024 | doramapimod -0.014 | [4] 0.016

TJP1 (UniProt G3V1L9)
inactive: alvocidib -0.09 | Tubastatin A -0.042 | [1] 0.124 | defactinib 0.241 | [5] 0.119 | alisertib -0.079 | gefitinib -0.215 | pictilisib 0.157 | crizotinib 0.068 | [3] 0.027 | duvelisib -0.042 | gandotinib 0.071 | doramapimod -0.209 | bafetinib -0.047 | [4] 0.059

TUBB6 (UniProt K7ES63)
inactive: alvocidib -0.11 | Tubastatin A -0.021 | [1] 0.111 | defactinib -0.018 | encorafenib 0.024 | [2] 0.125 | alisertib 0.055 | [6] -0.051 | gefitinib 0.165 | lapatinib -0.1 | pictilisib 0.021 | crizotinib -0.277 | [3] -0.178 | gandotinib 0.042 | tozasertib 0.122 | doramapimod 0.2 | bafetinib -0.278 | [4] 0.253

TUBB4A (UniProt M0QYM7)
inactive: alvocidib -0.158 | Tubastatin A -0.007 | [1] -0.109 | defactinib -0.115 | encorafenib 0.009 | [2] 0.053 | alisertib -0.025 | [6] 0.042 | gefitinib -0.076 | lapatinib -0.009 | pictilisib -0.067 | crizotinib -0.176 | gandotinib 0.39 | tozasertib 0.138 | doramapimod 0.116 | bafetinib -0.516 | [4] 0.42
active: [3] -1.05

TMEM132A isoform 2 (UniProt Q24JP5)
Chain of UniProt Q24JP5 (Q24JP5 whole entry, looked up): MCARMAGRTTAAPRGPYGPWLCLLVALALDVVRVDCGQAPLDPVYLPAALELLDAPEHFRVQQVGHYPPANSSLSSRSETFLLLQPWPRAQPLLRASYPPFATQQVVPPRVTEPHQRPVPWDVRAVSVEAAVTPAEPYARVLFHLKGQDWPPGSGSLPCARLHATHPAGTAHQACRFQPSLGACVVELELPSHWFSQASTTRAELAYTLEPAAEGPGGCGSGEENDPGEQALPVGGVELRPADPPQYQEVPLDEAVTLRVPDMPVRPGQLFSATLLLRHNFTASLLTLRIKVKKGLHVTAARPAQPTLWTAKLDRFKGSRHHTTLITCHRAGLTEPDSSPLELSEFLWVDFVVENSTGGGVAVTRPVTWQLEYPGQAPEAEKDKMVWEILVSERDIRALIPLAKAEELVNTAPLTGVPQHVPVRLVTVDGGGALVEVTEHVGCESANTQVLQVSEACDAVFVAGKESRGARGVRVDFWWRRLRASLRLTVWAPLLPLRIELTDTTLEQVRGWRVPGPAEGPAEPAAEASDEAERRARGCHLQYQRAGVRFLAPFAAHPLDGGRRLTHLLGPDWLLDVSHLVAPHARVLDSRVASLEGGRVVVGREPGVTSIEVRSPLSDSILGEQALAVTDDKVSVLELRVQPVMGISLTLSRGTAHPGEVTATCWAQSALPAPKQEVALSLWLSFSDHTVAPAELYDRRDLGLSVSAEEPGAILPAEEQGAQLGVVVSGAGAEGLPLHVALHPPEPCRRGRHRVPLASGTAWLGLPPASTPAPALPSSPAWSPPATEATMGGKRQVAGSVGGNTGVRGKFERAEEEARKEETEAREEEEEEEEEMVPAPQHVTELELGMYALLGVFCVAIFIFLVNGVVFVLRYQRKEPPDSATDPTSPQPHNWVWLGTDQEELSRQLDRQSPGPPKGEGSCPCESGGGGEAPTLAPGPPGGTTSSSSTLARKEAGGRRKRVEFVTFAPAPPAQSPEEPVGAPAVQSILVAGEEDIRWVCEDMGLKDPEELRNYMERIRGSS
inactive: alvocidib -0.381 | Tubastatin A 0.136 | [1] -0.097 | encorafenib -0.064 | [2] -0.042 | lapatinib -0.172 | crizotinib -0.237 | [3] -0.084 | gandotinib 0.077 | tozasertib 0.042 | doramapimod -0.163 | [4] 0.002
active: [6] 1.16

TNKS (UniProt O95271)
inactive: alvocidib -0.223 | Tubastatin A -0.087 | [1] 0.04 | defactinib -0.013 | [5] -0.031 | encorafenib -0.078 | [2] 0.022 | alisertib -0.002 | [6] -0.072 | gefitinib -0.069 | lapatinib -0.085 | crizotinib -0.031 | duvelisib -0.027 | gandotinib 0.038 | tozasertib 0.073 | doramapimod -0.013 | [4] 0.107
active: [3] -0.302

TK1 (UniProt K7ERV3)
inactive: alvocidib -0.028 | Tubastatin A 0.118 | [1] -0.002 | defactinib -0.024 | [5] 0.121 | encorafenib -0.199 | [2] 0.006 | alisertib -0.283 | gefitinib 0.214 | pictilisib -0.144 | crizotinib 0.075 | [3] -0.07 | duvelisib -0.021 | gandotinib 0.04 | doramapimod 0.041 | bafetinib -0.181 | [4] 0.01
active: tozasertib 0.319

TFAP4 (UniProt Q01664)
Chain of UniProt Q01664 (Q01664 whole entry, looked up): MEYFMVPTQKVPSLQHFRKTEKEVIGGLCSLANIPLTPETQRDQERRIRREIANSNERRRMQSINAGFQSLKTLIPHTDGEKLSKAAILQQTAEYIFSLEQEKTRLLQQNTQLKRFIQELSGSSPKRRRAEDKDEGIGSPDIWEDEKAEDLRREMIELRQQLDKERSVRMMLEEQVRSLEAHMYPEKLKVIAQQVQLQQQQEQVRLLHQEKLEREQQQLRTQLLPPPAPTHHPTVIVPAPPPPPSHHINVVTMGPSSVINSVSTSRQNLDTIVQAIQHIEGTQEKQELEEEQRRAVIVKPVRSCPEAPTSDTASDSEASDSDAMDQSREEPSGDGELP
inactive: alvocidib -0.037 | Tubastatin A 0.135 | [1] 0.133 | defactinib -0.066 | encorafenib 0.156 | [2] -0.108 | alisertib -0.106 | [6] -0.097 | gefitinib -0.096 | lapatinib -0.05 | pictilisib 0.022 | crizotinib 0.009 | gandotinib 0.033 | tozasertib -0.05 | doramapimod 0.017 | bafetinib -0.214 | [4] -0.217
active: [3] 0.477

TUBB4A (UniProt P04350)
Chain of UniProt P04350 (P04350 whole entry, looked up): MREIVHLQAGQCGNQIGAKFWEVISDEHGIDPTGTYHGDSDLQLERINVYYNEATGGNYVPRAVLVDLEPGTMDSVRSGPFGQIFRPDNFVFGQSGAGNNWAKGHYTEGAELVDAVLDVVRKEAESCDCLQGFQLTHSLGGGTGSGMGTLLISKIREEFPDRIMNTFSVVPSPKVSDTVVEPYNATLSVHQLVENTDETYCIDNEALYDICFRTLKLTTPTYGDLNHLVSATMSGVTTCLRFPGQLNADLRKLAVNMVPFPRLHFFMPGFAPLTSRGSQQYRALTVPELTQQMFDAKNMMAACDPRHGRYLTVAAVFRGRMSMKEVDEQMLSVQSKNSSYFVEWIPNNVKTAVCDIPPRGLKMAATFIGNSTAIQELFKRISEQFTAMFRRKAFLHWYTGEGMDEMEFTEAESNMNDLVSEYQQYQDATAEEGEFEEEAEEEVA
inactive: alvocidib -0.006 | Tubastatin A -0.113 | [1] -0.029 | [5] 0.051 | encorafenib -0.027 | [2] 0.112 | alisertib 0.021 | [6] -0.002 | gefitinib 0.101 | lapatinib -0.095 | pictilisib -0.055 | crizotinib -0.001 | [3] -0.081 | duvelisib 0.059 | gandotinib 0.051 | tozasertib -0.138 | doramapimod -0.025 | bafetinib -0.026 | [4] -0.01

TLE3 isoform 5 (UniProt Q04726)
Chain of UniProt Q04726 (Q04726 whole entry, looked up): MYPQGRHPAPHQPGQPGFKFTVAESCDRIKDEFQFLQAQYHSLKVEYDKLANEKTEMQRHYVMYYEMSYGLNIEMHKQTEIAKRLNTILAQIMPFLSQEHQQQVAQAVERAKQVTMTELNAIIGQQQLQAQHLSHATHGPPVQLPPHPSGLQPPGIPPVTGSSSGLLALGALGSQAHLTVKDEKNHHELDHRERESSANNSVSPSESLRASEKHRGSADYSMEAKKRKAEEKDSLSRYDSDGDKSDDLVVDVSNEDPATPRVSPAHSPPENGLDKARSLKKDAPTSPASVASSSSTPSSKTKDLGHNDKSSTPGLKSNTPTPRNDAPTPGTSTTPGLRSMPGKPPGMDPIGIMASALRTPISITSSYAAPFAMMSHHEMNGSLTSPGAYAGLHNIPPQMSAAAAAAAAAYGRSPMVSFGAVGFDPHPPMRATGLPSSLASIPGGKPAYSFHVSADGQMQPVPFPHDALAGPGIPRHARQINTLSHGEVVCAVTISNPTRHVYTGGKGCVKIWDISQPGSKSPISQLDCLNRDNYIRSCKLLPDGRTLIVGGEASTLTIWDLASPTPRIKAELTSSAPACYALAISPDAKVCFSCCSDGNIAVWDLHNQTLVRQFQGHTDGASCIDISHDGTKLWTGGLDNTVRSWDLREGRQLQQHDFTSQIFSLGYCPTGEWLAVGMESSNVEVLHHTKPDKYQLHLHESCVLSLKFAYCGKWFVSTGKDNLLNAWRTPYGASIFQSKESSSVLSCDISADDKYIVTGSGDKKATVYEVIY
inactive: alvocidib -0.153 | Tubastatin A -0.06 | [1] 0.004 | [5] 0.011 | encorafenib -0.02 | [2] 0.002 | alisertib 0 | [6] 0.008 | gefitinib 0.009 | lapatinib 0.011 | pictilisib 0.127 | crizotinib 0.001 | [3] -0.409 | duvelisib 0.031 | gandotinib -0.062 | tozasertib -0.089 | doramapimod -0.061 | bafetinib 0.084 | [4] 0.084

U2AF1L5 (UniProt P0DN76)
inactive: alvocidib -0.58 | Tubastatin A -0.193 | [1] -0.044 | [5] -0.023 | encorafenib -0.101 | [2] 0.096 | alisertib -0.045 | [6] -0.013 | gefitinib -0.061 | lapatinib 0.091 | duvelisib 0.021 | gandotinib 0.114 | tozasertib 0.207 | [4] 0.342
active: [3] -0.904

TMC1 (UniProt Q8TDI8)
Chain of UniProt Q8TDI8 (Q8TDI8 whole entry, looked up): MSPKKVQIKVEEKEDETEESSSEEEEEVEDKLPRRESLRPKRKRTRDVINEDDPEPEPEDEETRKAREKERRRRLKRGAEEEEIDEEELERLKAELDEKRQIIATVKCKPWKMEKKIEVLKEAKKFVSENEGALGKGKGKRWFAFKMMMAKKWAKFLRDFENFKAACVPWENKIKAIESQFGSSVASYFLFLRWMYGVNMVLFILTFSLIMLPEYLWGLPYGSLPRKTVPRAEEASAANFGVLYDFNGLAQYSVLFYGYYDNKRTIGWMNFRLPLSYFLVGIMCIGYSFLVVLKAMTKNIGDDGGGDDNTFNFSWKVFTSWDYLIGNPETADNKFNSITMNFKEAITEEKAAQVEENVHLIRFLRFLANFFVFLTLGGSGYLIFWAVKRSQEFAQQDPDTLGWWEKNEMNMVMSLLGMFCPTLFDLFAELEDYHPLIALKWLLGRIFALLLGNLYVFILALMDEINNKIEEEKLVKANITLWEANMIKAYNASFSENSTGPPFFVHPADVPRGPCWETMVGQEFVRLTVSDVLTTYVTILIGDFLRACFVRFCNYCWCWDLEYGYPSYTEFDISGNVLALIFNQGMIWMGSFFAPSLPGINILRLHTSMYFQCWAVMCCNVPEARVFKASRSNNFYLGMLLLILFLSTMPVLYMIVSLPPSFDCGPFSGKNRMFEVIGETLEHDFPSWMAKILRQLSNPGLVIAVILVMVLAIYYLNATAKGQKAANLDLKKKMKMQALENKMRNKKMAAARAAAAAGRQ
inactive: Tubastatin A -0.088 | [1] -0.028 | defactinib -0.002 | encorafenib 0.03 | [2] 0.054 | alisertib 0.216 | [6] 0.021 | gefitinib 0.215 | lapatinib -0.134 | crizotinib -0.262 | tozasertib 0.074 | doramapimod 0.252

TENM4 (UniProt Q6N022)
inactive: alvocidib 0.03 | [6] 0.024 | lapatinib -0.169 | pictilisib -0.065 | crizotinib -0.07 | [3] 0.415 | gandotinib -0.028 | doramapimod -0.068 | bafetinib -0.148 | [4] -0.032

TUBA4A (UniProt C9JQ00)
inactive: alvocidib 0.074 | pictilisib -0.2 | [3] -0.094 | gandotinib -0.142 | bafetinib -0.368 | [4] 0.228

TCF4 (UniProt P15884)
inactive: alvocidib 0.005 | Tubastatin A -0.282 | [5] -0.009 | encorafenib 0.17 | [2] -0.099 | alisertib 0.078 | [6] 0.212 | gefitinib 0.06 | lapatinib -0.212 | crizotinib 0.128 | [3] 0.039 | duvelisib 0.039 | gandotinib -0.022 | tozasertib -0.044 | doramapimod -0.099 | [4] 0

TMEM154 (UniProt Q6P9G4)
inactive: Tubastatin A 0.063 | [5] -0.099 | encorafenib -0.015 | [2] 0.023 | crizotinib 0.035 | duvelisib 0.039 | tozasertib 0.03 | doramapimod -0.146

TNIK isoform 5 (UniProt Q9UKE5)
Chain of UniProt Q9UKE5 (Q9UKE5 whole entry, looked up): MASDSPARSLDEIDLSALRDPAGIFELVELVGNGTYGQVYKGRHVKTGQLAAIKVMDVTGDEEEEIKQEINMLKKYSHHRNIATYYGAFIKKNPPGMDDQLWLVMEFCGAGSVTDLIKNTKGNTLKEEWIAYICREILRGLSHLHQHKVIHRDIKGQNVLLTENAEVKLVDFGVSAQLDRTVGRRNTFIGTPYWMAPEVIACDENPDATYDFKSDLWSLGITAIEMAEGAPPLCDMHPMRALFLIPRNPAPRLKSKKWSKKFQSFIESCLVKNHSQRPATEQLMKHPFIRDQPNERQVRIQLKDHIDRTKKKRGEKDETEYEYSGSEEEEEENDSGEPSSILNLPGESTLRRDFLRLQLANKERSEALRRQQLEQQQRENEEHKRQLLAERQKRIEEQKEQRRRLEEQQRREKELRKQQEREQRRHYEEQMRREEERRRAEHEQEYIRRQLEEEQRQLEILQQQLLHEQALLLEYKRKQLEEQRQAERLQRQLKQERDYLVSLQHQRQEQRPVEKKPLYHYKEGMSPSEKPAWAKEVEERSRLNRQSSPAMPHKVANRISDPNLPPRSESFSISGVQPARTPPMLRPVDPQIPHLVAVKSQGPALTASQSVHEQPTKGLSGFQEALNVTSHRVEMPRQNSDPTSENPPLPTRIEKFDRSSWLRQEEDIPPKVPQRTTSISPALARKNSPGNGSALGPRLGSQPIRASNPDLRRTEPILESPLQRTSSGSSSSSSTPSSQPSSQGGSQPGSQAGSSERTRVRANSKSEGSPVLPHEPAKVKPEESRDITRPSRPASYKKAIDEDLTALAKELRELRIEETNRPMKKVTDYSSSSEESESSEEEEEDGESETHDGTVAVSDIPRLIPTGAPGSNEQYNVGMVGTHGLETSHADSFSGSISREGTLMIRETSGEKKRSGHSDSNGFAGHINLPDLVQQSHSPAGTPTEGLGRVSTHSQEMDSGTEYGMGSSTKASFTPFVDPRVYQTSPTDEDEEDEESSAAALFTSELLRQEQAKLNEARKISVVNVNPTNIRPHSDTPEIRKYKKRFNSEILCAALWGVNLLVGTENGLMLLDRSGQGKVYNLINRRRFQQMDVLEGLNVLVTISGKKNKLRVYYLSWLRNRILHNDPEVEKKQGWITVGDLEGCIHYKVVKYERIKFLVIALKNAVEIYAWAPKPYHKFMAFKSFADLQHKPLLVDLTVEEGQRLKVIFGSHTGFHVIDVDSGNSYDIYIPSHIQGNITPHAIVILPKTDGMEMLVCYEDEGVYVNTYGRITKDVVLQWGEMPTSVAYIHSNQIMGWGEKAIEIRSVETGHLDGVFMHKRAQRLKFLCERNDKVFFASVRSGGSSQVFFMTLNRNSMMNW
inactive: alvocidib 0.012 | Tubastatin A -0.015 | [5] -0.04 | [6] 0.214 | lapatinib -0.098 | pictilisib 0.046 | crizotinib -0.035 | [3] 0.051 | duvelisib 0.009 | gandotinib 0.025 | doramapimod 0.311 | bafetinib -0.055 | [4] -0.02

TBK1 (UniProt Q9UHD2)
inactive: Tubastatin A -0.16 | defactinib 0.328 | [5] -0.035 | encorafenib 0.014 | [2] -0.293 | alisertib 0.039 | [6] -0.007 | gefitinib -0.032 | lapatinib 0.042 | pictilisib 0.054 | [3] -0.059 | duvelisib -0.046 | gandotinib 0.342 | tozasertib 0.314 | doramapimod -0.024 | bafetinib 0.007 | [4] -0.044
active: [1] 0.528 | crizotinib 0.469
